{"source": "PubChem BioAssay AID463173", "about": "(ICCB-Longwood Screening Facility, Harvard Medical School, 2010)", "note": "About 4,300 (8.3%) of roughly 52,000 compounds were called active. No stated cut-off is given here; in the data, active means survival mostly below about 52% (no sharp cut-off); inactive means mostly above about 56%. The entries come from a sample that favours actives as a whole.", "data": [{"tested_on": "DeltatarO mutant", "assay": "growth inhibition of S. aureus wild type versus tarO mutant, primary screen, teichoic acid synthesis inhibitors, RN4220, OD600 (AID 463173)", "conditions": "OD600, 18 h, active compounds read low, screened at 18.75 µg/mL (by protocol)", "values": [{"smiles": "Cc1cccc2c(=O)cc(CSc3ccccc3NC(=O)c3cccc(Br)c3)[nH]c12", "survival": "86% (inactive)"}, {"smiles": "CCn1c(C(=O)NCc2ccc(C)cc2)cc2sc(Cl)cc21", "survival": "92% (inactive)"}, {"smiles": "COC(=O)c1ccc(NC(=O)CSc2n[nH]c(-c3ccccc3)n2)cc1", "survival": "88% (inactive)"}, {"smiles": "O=C(CSc1nc2c(oc3ccccc32)c(=O)[nH]1)Nc1cccc(Cl)c1", "survival": "37% (active)"}, {"smiles": "Cc1cccc(CS(=O)(=O)c2ncc(Cl)c(C(=O)Nc3nnc(C(C)C)s3)n2)c1", "survival": "28% (active)"}, {"smiles": "CCOCCCN(Cc1ccco1)C(=O)c1cc2c(s1)-c1c(C)cccc1OC2", "survival": "-3% (active)"}, {"smiles": "COc1ccc(NC(=O)CC2NCCNC2=O)c(OC)c1", "note": "(stereo unspecified)", "survival": "77% (inactive)"}, {"smiles": "CCC(=O)OC1CSc2nc3ccccc3n2C1", "note": "(stereo unspecified)", "survival": "76% (inactive)"}, {"smiles": "CCCc1cnc2c(c1SCC(=O)NCc1ccc(C)cc1)c(=O)n(C)c(=O)n2C", "survival": "-4% (active)"}, {"smiles": "COc1cc(CN(C(=O)c2oc3ccccc3c2C)C2CCS(=O)(=O)C2)cc(OC)c1OC", "note": "(stereo unspecified)", "survival": "55% (inactive)"}, {"smiles": "Cn1cnc(S(=O)(=O)N2CCC(C(=O)Nc3ccc(F)cc3F)CC2)c1", "survival": "91% (inactive)"}, {"smiles": "CCSc1nc(=O)c2c(n1C)NC(=O)CC2c1ccc(O)cc1OC", "note": "(stereo unspecified)", "survival": "57% (inactive)"}, {"smiles": "O=S(=O)(NCCS(=O)(=O)N1CCN(c2cccc(Cl)c2)CC1)c1ccc(F)cc1", "survival": "83% (inactive)"}, {"smiles": "COc1ccc(-c2onc(C)c2C)cc1S(=O)(=O)NCc1ccc(C)o1", "survival": "89% (inactive)"}, {"smiles": "CCc1cccc(NC(=O)CSc2ncc3c(n2)-c2ccc(Cl)cc2N(Cc2ccccc2)S3(=O)=O)c1", "survival": "92% (inactive)"}, {"smiles": "COc1ccc(OC)c(NC(=O)Cn2cc(C(=O)c3cccs3)c3ccccc32)c1", "survival": "50% (inactive)"}, {"smiles": "COc1ccc(CNc2oc(-c3ccc(COc4ccccc4C)o3)nc2C#N)cc1", "survival": "50% (inactive)"}, {"smiles": "O=S(=O)(c1ccc2nc(Nc3cccc(F)c3)ccc2c1)N1CCCC1", "survival": "72% (inactive)"}, {"smiles": "O=C(CC1CCCCC1)N1CCN(c2ccccc2)CC1", "survival": "82% (inactive)"}, {"smiles": "CCc1ccc(-n2nc(C)c3c(C)cc(=O)n(CC(=O)Nc4ccc(OC)c(OC)c4)c32)cc1", "survival": "84% (inactive)"}, {"smiles": "COc1cc(-c2nc3n(n2)C(c2ccc(F)cc2)C(C(N)=O)=C(C)N3)cc(OC)c1OC", "note": "(stereo unspecified)", "survival": "91% (inactive)"}, {"smiles": "CCCn1c(SCC(O)c2ccccc2)nc2ccccc21", "note": "(stereo unspecified)", "survival": "86% (inactive)"}, {"smiles": "CCC(=O)N1CCc2cc(Br)cc(S(=O)(=O)CCC(=O)NCCc3ccccc3)c21", "survival": "91% (inactive)"}, {"smiles": "CC(C)NC(=O)C1CCN(c2nc3ccccc3nc2C(F)(F)F)CC1", "survival": "101% (inactive)"}, {"smiles": "CCCCc1nc2ccccc2n1CC(=O)N(COCC)c1c(C)cccc1CC", "survival": "-12% (active)"}, {"smiles": "Cc1ccc(-c2c(CN3CCN(c4cc(C)ccc4C)CC3)csc2C)cc1", "survival": "126% (inactive)"}]}]}
